# High-throughput results (PubChem)
# MEKK3 PB1 HTS = raises or lowers MEK5 binding to the human MEKK3 PB1 domain; AID 1529; binding response (% of control), % at 10 µM; Q99759; hit rate 1.4% among 290,000; bead-based flow cytometry, Alexa488-MEK5 binding to MEKK3; actives lie on both sides; 0 = blocked by unlabeled MEK5, 100 = vehicle;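 active = binding response more than 3 SD above or below the average of its plate-row segment, actives on both sides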;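 note: Alexa488 bead fluorescence after subtracting the streptavidin-only scavenger bead signal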
# MEKK2mut PB1 HTS = signal of MEK5 binding to mutant human MEKK2 PB1 domain. percent response, % at 10 µM. bead flow cytometry, Alexa488-MEK5 binding to MEKK2 mutant. AID 1530. hit rate 0.35% among 290,000; in the data active = percent response above about 24%, passing the limit was not always enough
# TMEM16A act = activators or potentiators of mouse TMEM16A chloride channel; HEK293 TMEM16A/YFP-H148Q/I152L, iodide quench fluorescence; stronger effect = lower value; B-score at 10 µM; hit rate 0.3% among 340,000;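 active = fluorescence-ratio B-score plate-corrected deviation score at least 3 library SD below zero, with starting fluorescence score within 5 deviations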;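 note: channel opened by trigger with iodide after compound preincubation; score built on the fluorescence ratio of max minus min over baseline; more negative score means more quench and so TMEM16A activation or potentiation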
# Target sequence (Q8BHY3 whole entry, looked up): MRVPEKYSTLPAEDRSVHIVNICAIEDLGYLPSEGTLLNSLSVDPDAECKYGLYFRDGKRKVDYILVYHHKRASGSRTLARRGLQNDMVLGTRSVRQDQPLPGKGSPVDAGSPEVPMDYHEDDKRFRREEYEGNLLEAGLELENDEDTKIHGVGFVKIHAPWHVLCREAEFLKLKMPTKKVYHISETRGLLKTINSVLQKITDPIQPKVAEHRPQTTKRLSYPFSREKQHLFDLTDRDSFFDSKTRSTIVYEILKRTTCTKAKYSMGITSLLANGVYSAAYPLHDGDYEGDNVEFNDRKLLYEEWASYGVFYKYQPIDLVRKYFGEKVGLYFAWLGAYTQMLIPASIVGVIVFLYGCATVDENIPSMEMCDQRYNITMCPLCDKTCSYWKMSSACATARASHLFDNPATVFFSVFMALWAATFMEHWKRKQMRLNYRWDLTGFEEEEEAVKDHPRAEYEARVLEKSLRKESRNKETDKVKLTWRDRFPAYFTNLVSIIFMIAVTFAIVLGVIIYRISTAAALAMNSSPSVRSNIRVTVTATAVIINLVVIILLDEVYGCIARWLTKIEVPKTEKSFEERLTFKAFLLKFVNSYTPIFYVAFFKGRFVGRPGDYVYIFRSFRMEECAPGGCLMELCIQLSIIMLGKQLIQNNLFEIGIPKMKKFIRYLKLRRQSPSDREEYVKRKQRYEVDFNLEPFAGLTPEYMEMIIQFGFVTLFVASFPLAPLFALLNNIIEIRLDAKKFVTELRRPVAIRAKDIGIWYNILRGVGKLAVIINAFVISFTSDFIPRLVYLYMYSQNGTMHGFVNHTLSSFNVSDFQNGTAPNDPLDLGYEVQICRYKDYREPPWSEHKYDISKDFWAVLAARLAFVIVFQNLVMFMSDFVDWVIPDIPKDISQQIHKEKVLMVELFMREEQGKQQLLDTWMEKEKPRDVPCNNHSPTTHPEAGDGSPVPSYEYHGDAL
# TMEM16A inh = blocks the mouse calcium-activated chloride channel TMEM16A; Q8BHY3; AID 588511; HEK293 TMEM16A/YFP iodide influx fluorescence, ionomycin; normalized B-score (activity score, 25-100; higher = stronger inhibition) at 10 µM; hit rate 1.2% among 310,000;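 active = ratio plate-corrected score three or more library SD toward inhibition, starting fluorescence score within five deviations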;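 note: score derived from kinetic fluorescence span divided by baseline fluorescence per well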
# NTR1 agonist = NTR1 (human) agonism; P30989; NTR1-U2OS beta-arrestin-GFP spot imaging, agonist mode; activation, % at 20 µM; hit rate 0.17% among 330,000; AID 493036;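 active = activation at or above 40% of the spot to cytoplasm intensity ratio, with at least 20 cells analyzed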;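 note: 0% = DMSO without peptide and 100% = 100 nM NTR1 peptide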
# MEKK2 WT-MEK5 = raises or lowers MEK5 binding to wildtype human MEKK2 PB1 domain; hit rate 1.1% among 290,000; bead flow cytometry, Alexa488-MEK5 binding to MEKK2 WT; actives lie on both sides; AID 1531; Q9Y2U5; binding response (% of control), % at 10 µM; in the data active = binding response below about 67% or above about 130%
# MEKK2wt confirm = raises or lowers MEK5 binding to wildtype human MEKK2, retest. hit rate 2.4% among 5,900. bead flow cytometry, Alexa488-MEK5 binding to MEKK2 WT; actives lie on both sides. binding response (% of control), % at 10 µM. shares compounds with MEKK3 PB1 HTS; in the data active = binding response below about 16% or above about 210%; inactive = in between
# MEKK2mut confirm = signal of MEK5 binding to mutant human MEKK2, retest; bead flow cytometry, Alexa488-MEK5 binding to MEKK2 mutant; hit rate 2% among 5,900; AID 1893; percent response, % at 10 µM; shares compounds with MEKK3 PB1 HTS; in the data active = percent response mostly above about 71%, no sharp cut-off; inactive = mostly below about 38%;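 note: higher means compound restores mutant binding toward wildtype level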
# MEKK3 confirm = confirmation of inhibitors of MEK5 binding to human MEKK3; binding response (% of control), % at 10 µM; shares compounds with MEKK3 PB1 HTS; hit rate 1.8% among 5,900; bead flow cytometry, Alexa488-MEK5 binding to MEKK3; stronger effect = lower value;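 active = binding response below 72% of control, or above a set upper limit, though filed actives all read lower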;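 note: 100% = DMSO only wells and 0% = binding blocked by excess unlabeled MEK5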
# Starred values were filed as active, the others as inactive; i = inactive; . = not tested or not shown; ! = a repeat was not active; [ ] = dose if it differs, or a comment. This is a sample that favours compounds with a hit; in the whole collection about 3.4% have one here.
SMILES,MEKK3 PB1 HTS,MEKK2mut PB1 HTS,TMEM16A act,TMEM16A inh,NTR1 agonist,MEKK2 WT-MEK5,MEKK2wt confirm,MEKK2mut confirm,MEKK3 confirm
COc1ccccc1C(=O)NCCSCc1c(F)cccc1Cl,103.0,2.0,i,i,5.4,103.0,.,.,.
CCNC(=S)NC1CC2CCCC(C1)N2Cc1ccco1 (stereo unspecified),81.0*[inhibitor],-6.0,i,i,-0.5,91.0,117.0,11.0,106.0
Cc1cc(N)n(-c2ccc(S(N)(=O)=O)cc2[N+](=O)[O-])n1,109.0,6.0,i,i,-0.9,109.0,.,.,.
Cc1ccc(OCCN2CCN(c3ncnc4sc(C)c(C)c34)CC2)cc1,104.0,2.0,i,i,4.8,112.0,.,.,.
Oc1c(C=C2N=c3ccccc3=N2)sc(=S)n1C1CCCCC1,114.0,-3.0,i,i,3.0,53.0*![inhibitor],70.0,-13.0,97.0
COc1ccc(NC(C)c2ccccc2)cc1 (stereo unspecified),100.0,-6.0,i,.,.,94.0,.,.,.
CCc1ccccc1Nc1ncnc2ccccc12,104.0,3.0,i,i,-1.1,101.0,.,.,.
O=C(Nc1cccnc1)C(Cc1ccccc1)n1cccc1 (stereo unspecified),97.0,0.0,i,i,-0.8,99.0,.,.,.
O=C(CNS(=O)(=O)c1ccc(Br)cc1)NCc1ccncc1,100.0,1.0,i,i,-1.5,97.0,.,.,.
COc1cc(NC(=O)c2ccccc2Cl)c2ncccc2c1,105.0,26.0*,i,i,1.9,104.0,107.0,3.0,106.0
OC1CCCN(Cc2ccc3ccc4cccc5ccc2c3c45)C1 (stereo unspecified),109.0,17.0,i,i,1.0,140.0*,119.0,8.0,102.0
O=C(Nc1ccccc1N1CCOCC1)c1ccccc1NS(=O)(=O)c1ccc(F)cc1,.,.,i,i,1.1,.,.,.,.
O=C(NNC1=NCCN1Cc1ccccc1)c1cccc(C(F)(F)F)c1,128.0*,25.0,i,i,0.7,128.0,99.0,-2.0,96.0
CCN(Cc1ccccc1)S(=O)(=O)c1ccc(C(=O)N(CCCN(C)C)c2nc3ccc(F)cc3s2)cc1,104.0,38.0*,i,i,17.4,210.0*,208.0*,64.0,108.0
CCN(CC)C(=O)Cn1cc(C(=O)C(=O)NCc2ccco2)c2ccccc21,90.0,-2.0,i,i,2.5,94.0,.,.,.
CCCc1nc(SCC(=O)Nc2nnc(CC)s2)c2c(C)c(C)sc2n1,122.0*,9.0,i,i,0.2,115.0,99.0,3.0,100.0
CCN(CC)c1ccc(C=Nc2ccc(C)cc2)c(O)c1,95.0,-6.0,i,i,-3.0,69.0*[inhibitor],84.0,-15.0,92.0
CCCCOc1cccc(C(=O)NC(=S)Nc2cccc(NC(=O)c3ccccc3Cl)c2)c1,137.0*,1.0,i,i,0.2,105.0,100.0,-3.0,102.0
CC(C)(C=O)C1=CC(=O)c2ccccc2C1=O,154.0*,1.0,i,i,.,105.0,96.0,-2.0,99.0
COc1ccccc1CNC(=O)CCNC(=O)Cn1ccc2ccccc2c1=O,102.0,-2.0,i,i,-0.6,103.0,.,.,.
CCn1c(SCC(=O)N=Nc2c(O)[nH]c3ccccc23)nc2ccccc21,145.0*,1.0,i,i,3.1,101.0,105.0,7.0,107.0
CCOc1ccc2cc(C3CC(c4ccco4)=NN3S(C)(=O)=O)c(Cl)nc2c1 (stereo unspecified),100.0,1.0,i,i,2.1,91.0,.,.,.
O=C(COc1ccccc1-c1ccccc1)NCc1cccc(Cl)c1,111.0,27.0,i,i,36.1,147.0*,99.0,-6.0,99.0
Cc1ccc(NC(=O)c2cc(S(=O)(=O)NCCC3=CCCCC3)ccc2F)cc1,128.0*,0.0,i,i,8.1,109.0,98.0,-6.0,104.0
CC(=O)N1N=C(c2ccco2)CC1c1ccc(C)cc1 (stereo unspecified),135.0*,1.0,i,i,0.2,110.0,103.0,1.0,105.0
SMILES,MEKK3 PB1 HTS,MEKK2mut PB1 HTS,TMEM16A act,TMEM16A inh,NTR1 agonist,MEKK2 WT-MEK5,MEKK2wt confirm,MEKK2mut confirm,MEKK3 confirm
COc1ccc(CCNC(=O)CSc2nn(-c3ccccc3)c(=S)s2)cc1OC,148.0*,0.0,i,i,1.3,105.0,107.0,-3.0,106.0
Cc1nn(-c2ccc(F)cc2)c2sc(C(=O)O)cc12,2.0*[inhibitor],-29.0,i,i,1.4,-1.0*[inhibitor],93.0,-5.0,99.0
COc1ccc(CNC(=O)CN(c2ccc(C(C)C)cc2)S(=O)(=O)c2c(C)noc2C)cc1,96.0,-7.0,i,i,5.8,90.0,.,.,.
Cc1nn(C(C)C(=O)NCCc2ccccc2)c(=O)c2cc3occc3n12 (stereo unspecified),99.0,0.0,i,i,-0.2,103.0,.,.,.
COc1ccc(CNC(=O)c2c(N)n(CCCN3CCOCC3)c3nc4ccccc4nc23)cc1,95.0,39.0,i,i,14.4,154.0*,149.0,39.0,110.0
Cc1ccc(S(=O)(=O)NC(=NC2CCCCC2)c2ccc(F)cc2)cc1,100.0,-5.0,i,i,-0.8,97.0,.,.,.
Cc1cc(=O)[nH]c(SCC(=O)NCC2CCCCC2)c1C#N,75.0,-7.0,i,i,1.8,83.0,.,.,.
CCn1c(N2CCN(S(=O)(=O)c3ccccc3C(F)(F)F)CC2)nc2ccccc21,2.0*[inhibitor],-14.0,i,i,-0.2,2.0*[inhibitor],103.0,2.0,101.0
Cc1ccc(N/C(CSC(N)=O)=N/S(=O)(=O)c2ccccc2)cc1,125.0*,4.0,i,i,-0.6,116.0,99.0,-2.0,105.0
COc1ccc(C2CC(=O)Oc3cc(O)cc(O)c32)cc1 (stereo unspecified),108.0,5.0,i,i,-1.8,106.0,.,.,.
C/C=C(/C)C(=O)Nc1cccc(C2=NOC3(C2)C[C@@H](C(N)=O)N(C(=O)CCCCC)C3)c1 (stereo partly specified),87.0,-12.0,i,i,9.7,95.0,.,.,.
CN(C)CCCN1c2ccccc2Sc2ccc(C(F)(F)F)cc21,112.0,13.0,i,i,18.1,154.0*,144.0,26.0,106.0
O=C(CN1C(=O)/C(=C\c2ccco2)SC1=S)Nc1ccc(O)cc1C(=O)O,97.0,-1.0,i,i,0.5,91.0,.,.,.
CN(C(=O)CSc1nc(-c2ccccc2)c(-c2ccccc2)o1)C1CCS(=O)(=O)C1 (stereo unspecified),91.0,-3.0,i,i,2.7,94.0,.,.,.
